# Screening results: PubChem BioAssay, Broad Institute
# U2OS ROS induce: cancer cell ROS induction. U2OS ROS induction, H2DCF-DA fluorescence. ROS induction (% of piperlongumine), % at 10 µM. actives 2% (n = 46,000). AID 624156; in the data active means ROS induction above about 79%, passing the limit was not always enough;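 further: 0% = DMSO vehicle median and 100% = reference compound median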
# * marks the source's active call; other numbers are inactive results. This excerpt belongs to a sample that is enriched for hits.
SMILES,U2OS ROS induce
COc1ccc(NC(=O)c2ccccc2NC(=O)COc2ccc([N+](=O)[O-])cc2)cc1,-15
C[C@H]1CN([C@@H](C)CO)C(=O)c2cc(NS(=O)(=O)c3ccccc3)ccc2O[C@@H]1CN(C)Cc1ccc(-c2ccccc2)cc1,47
COc1ccc(S(=O)(=O)Nc2cccc3c2O[C@H](CN(C)C(=O)Nc2ccc(F)cc2)[C@H](C)CN([C@H](C)CO)C3=O)cc1,-7
O=C(CSc1nc2ccccc2s1)n1c2ccccc2c2ccccc21,6
C=CCN(C(=O)CSc1nc2[nH]ncc2c(=O)n1-c1cccc2ccccc12)c1ccccc1,13
COc1ccc(S(=O)(=O)Nc2ccc3c(c2)C(=O)N([C@H](C)CO)C[C@@H](C)[C@@H](CN(C)S(=O)(=O)c2ccccc2)O3)cc1,-9
C[C@@H]1CCCCO[C@H](CN(C)S(=O)(=O)c2ccc(F)cc2)[C@@H](C)CN([C@H](C)CO)C(=O)c2cc(NC(=O)NC3CCCCC3)ccc2O1,166*
Cc1ccc(-c2csc3ncnc(NCCC(=O)O)c23)cc1,61
O=S(=O)(C1=CC23CCCC2(C=C(S(=O)(=O)c2ccc(Cl)cc2)C3)C1)c1ccc(Cl)cc1 (stereo unspecified),81*
C[C@H]1CN([C@@H](C)CO)C(=O)CCCn2cc(nn2)CO[C@H]1CN(C)S(=O)(=O)c1ccc(-n2cccn2)cc1,6
CC1CCCCN1S(=O)(=O)c1ccc(Cl)cc1 (stereo unspecified),-5
Cc1ccc(S(=O)(=O)Nc2ccc3c(c2)C(=O)N([C@@H](C)CO)C[C@H](C)[C@H](CN(C)C(=O)Nc2ccccc2)O3)cc1,2
COc1ccc(NC(=O)N(C)C[C@H]2Oc3c(cccc3N(C)C)C(=O)N([C@@H](C)CO)C[C@H]2C)cc1,-4
COc1ccc([Si](C)(C)[C@@H]2[C@@H](CCO)O[C@]3(C(=O)N(Cc4ccccc4)c4ccc(NC(C)=O)cc43)[C@H]2C)cc1,67
C[C@@H]1CN([C@@H](C)CO)C(=O)CCCn2nncc2CO[C@H]1CN(C)S(=O)(=O)c1ccc(Oc2ccccc2)cc1,28
C[C@@H]1CCCCO[C@H](CN(C)C(=O)Nc2cccc3ccccc23)[C@@H](C)CN([C@H](C)CO)C(=O)c2cc(NS(=O)(=O)c3ccc(F)cc3)ccc2O1,54
C[C@@H]1CN([C@@H](C)CO)C(=O)c2cccc(N(C)C)c2O[C@@H]1CN(C)C(=O)Nc1ccccc1,5
Oc1ccc(Cn2nc(-c3ccc(O)cc3)c3ccccc32)cc1,-4
COc1ccc(S(=O)(=O)N(C)C[C@H]2Oc3ccc(N(C)C)cc3CC(=O)N([C@H](C)CO)C[C@H]2C)cc1,-6
Cc1cc(C(=O)Nc2cccc3c2O[C@H](CN(C)Cc2ccc(Oc4ccccc4)cc2)[C@H](C)CN([C@H](C)CO)C3=O)n(C)n1,18
CC(C)=CCn1cnc(=N)c2[nH]cnc21,-5
O=C1O[C@@H](c2ccccc2)[C@@H](c2ccccc2)N2[C@@H](c3ccc(O)cc3)[C@]3(C(=O)Nc4ccc(C#CC5(O)CCCCCC5)cc43)[C@@H](C(=O)N3CCCCCCC3)[C@H]12,15
C[C@H](CO)N1C[C@H](C)[C@H](CN(C)Cc2ccc3c(c2)OCO3)Oc2ccc(NC(=O)CCCCCC(=O)Nc3ccccc3N)cc2C1=O,-5
COc1ccc(S(=O)(=O)Nc2ccc3c(c2)C(=O)N([C@@H](C)CO)C[C@@H](C)[C@H](CN(C)Cc2ccc4c(c2)OCO4)O3)cc1,0
Clc1ccccc1/C=C/C=Nc1ccc(N2CCOCC2)cc1,128*
SMILES,U2OS ROS induce
COc1cc(CO)ccc1OCC(=O)Nc1ccccc1F,-2
COc1cc2c(cc1OC)CN(C(=O)[C@@H]1[C@H]3C(=O)O[C@H](c4ccccc4)[C@H](c4ccccc4)N3[C@H](c3ccccc3OCCO)[C@@]13C(=O)Nc1ccc(C#CCNC(N)=O)cc13)CC2,18
C[C@@H]1CCCCO[C@@H](CN(C)C(=O)c2ccccc2)[C@@H](C)CN([C@H](C)CO)C(=O)c2cc(NS(=O)(=O)c3ccc(Cl)cc3)ccc2O1,45
C[C@@H]1CN([C@@H](C)CO)C(=O)c2cc(NC(=O)NC3CCCCC3)ccc2O[C@H]1CN(C)C(=O)Nc1ccc2c(c1)OCO2,7
Cc1cc(C(=O)Nc2cccc3c2O[C@@H](CN(C)CC2CC2)[C@@H](C)CN([C@@H](C)CO)C3=O)n(C)n1,2
C[C@@H]1CCCCO[C@@H](CN(C)C(=O)CCC(F)(F)F)[C@@H](C)CN([C@H](C)CO)C(=O)c2cc(NC(=O)NC3CCCCC3)ccc2O1,8
C[C@@H]1CN([C@H](C)CO)C(=O)c2cc(NC(=O)Nc3cccc4ccccc34)ccc2O[C@@H]1CN(C)C(=O)NC1CCCCC1,-12
O=S(=O)(NC[C@@H]1CCCN(Cc2cccc(OCCO)c2)C1)c1ccc(Cl)cc1,-6
Cc1ccc(S(=O)(=O)NC(=O)N2CCC(Nc3nccc(C(F)(F)F)n3)CC2)cc1,-14
C[C@@H]1CCCCO[C@@H](CN(C)C(=O)Nc2ccc(F)cc2)[C@@H](C)CN([C@H](C)CO)C(=O)c2cc(NC(=O)CCC(F)(F)F)ccc2O1,140*
C[C@@H]1CN([C@@H](C)CO)C(=O)CCCn2nncc2CO[C@@H]1CN(C)Cc1ccc(-c2ccccc2)cc1,91*
C=CCN1C(=O)[C@]2(O[C@H](CCO)[C@@H]([Si](C)(C)c3ccc(OC)cc3)[C@@H]2C)c2cc(N3CCC3=O)ccc21,21
